Compound activity from PubChem BioAssay.
Shown are actives, neighbours in structure and some others; about 8.1% of the full set was active somewhere.
SW480 rerep: inducers of DNA re-replication in SW480 colon cancer cells; Potency, µM (series often up to 46.1 µM), for the others: at the top dose re-replication activation, most hits filed as activators; AID 624297; SW480 DNA re-replication, Hoechst DNA content imaging, 48 h; hit rate 1.8% among 340,000; further: % of control where 0% means no effect; nearly all actives have a fitted effect of over 55% in size
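Treated cells incubate 48 hr (37 C, 5% CO2), are stained 40 min with Hoechst, and nuclear fluorescence is enumerated; a rise in nuclei with high DNA signal marks re-replication.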
KB-V1 cytotox: KB-V1 MDR subline cytotoxicity; KB-V1 MDR cells viability, CellTiter-Glo, 72 h; Potency, µM (top dose mostly 46.1 µM), hits mostly cytotoxic; hit rate 3.4% among 400,000; further: on the % scale 0 is the no-effect control and ±100 the full control effect; nearly all actives have a fitted effect of over 60% in size
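Potencies derive from concentration-effect curves fitted to normalized luminescence (CellTiter-Glo) of KB-V1 cells treated for 72 h at 37 degrees C in phenol-red-free DMEM containing 10% FBS.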
KB-3-1 tox: kills parental KB-3-1 adenocarcinoma cells. KB-3-1 viability, CellTiter-Glo ATP luminescence, 72 h. Potency, µM (doses to about 46.1 µM), usual class: cytotoxic. hit rate 1.4% among 400,000. AID 1347075; further: on the % scale 0 is the no-effect control and ±100 the full control effect; nearly all actives have a fitted effect of over 60% in size
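Parental KB-3-1 adenocarcinoma cells in phenol-red-free DMEM with 10% FBS were pin-treated with compounds at several concentrations, incubated 72 h at 37 °C, and viability read by CellTiter-Glo luminescence; concentration-effect curves were fitted after normalization.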
ELG1 DNA repair: blocks ELG1-dependent DNA repair in HEK293T cells | hit rate 2.3% among 330,000 | Potency, µM (top dose mostly 46.1 µM), for the others: at the highest dose activity change, negative = inhibition, actives largely listed as inhibitors | HEK293T ELG1-luciferase reporter, luminescence, 16 h; DNA damage induced by 5-fluorouridine | AID 504467; further: on the % scale 0 is the no-effect control and ±100 the full control effect; nearly all actives have a fitted effect of over 55% in size
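Step one: seed 2,000 cells per well. Step two: pin-transfer compound or DMSO alongside 5-fluorouridine. Step three: incubate 16 hr, 37 °C, 5% CO2. Step four: add ONE-Glo, wait 30 min, read luminescence.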
MCF10A rerep: DNA re-replication induction in MCF 10a cells | Potency, µM (series often up to 46.1 µM), without a hit: at the highest dose activity, positive = re-replication, most hits filed as activators | hit rate 2.9% among 350,000 | MCF 10A DNA re-replication, Hoechst nuclear intensity, 48 h; further: % of control where 0% means no effect; nearly all actives have a fitted effect of over 50% in size
* = called active by the depositor. The call rests on the fitted dose curve; in most records, active means well fitted curve in the direction sought with a large enough effect; inconclusive means small, poorly fitted or top-dose-only effect, or another doubt; inactive means no such curve, though single readings can be large; an effect the other way counts as inactive or inconclusive. Potency means the concentration at half of the fitted maximal effect.

What do the screens show for `CCOC(=O)c1c(/N=C/N(C)C)sc(/C=N/Nc2ccccc2)c1-c1ccccc1`?
SW480 rerep: inconclusive; KB-V1 cytotox: inactive; KB-3-1 tox: inactive; ELG1 DNA repair: -10%; MCF10A rerep: 21µM*

Results for O=C(N/N=C/c1ccc(Cl)cc1)c1cc(-c2cccnc2)nc2ccccc12 ?
SW480 rerep: 4.1µM*; KB-V1 cytotox: 9.2µM*; KB-3-1 tox: 9.2µM*; ELG1 DNA repair: inconclusive; MCF10A rerep: inconclusive

How did O=C(CCC1CCCCC1)N1CCN(Cc2ccc3c(c2)OCO3)CC1 do in these assays?
SW480 rerep: -1%; KB-V1 cytotox: 23µM*; KB-3-1 tox: inconclusive; ELG1 DNA repair: inconclusive; MCF10A rerep: 9%

How did O=C(Cc1ccccc1)Nc1nc(-c2ccc(F)c(F)c2)cs1 do in these assays?
SW480 rerep: -1%; KB-V1 cytotox: inactive; KB-3-1 tox: inactive; ELG1 DNA repair: -5%; MCF10A rerep: 24%

How did Fc1ccc(-c2noc3ncnc(NCc4ccc(Cl)cc4)c23)cc1 do in these assays?
KB-V1 cytotox: inactive; KB-3-1 tox: inactive

Results for CCN(CC)S(=O)(=O)c1cc(C(=O)Nc2cc(C)on2)ccc1Cl ?
SW480 rerep: -7%; KB-V1 cytotox: inactive; KB-3-1 tox: inactive; ELG1 DNA repair: 16µM*; MCF10A rerep: 5%

How did Cc1cccc(N2CCN(C(=O)c3ccc4[nH]c(C)c(C)c4c3)CC2)c1C do in these assays?
SW480 rerep: 3.3µM*; KB-V1 cytotox: 2.3µM*; KB-3-1 tox: 26µM*; ELG1 DNA repair: inconclusive; MCF10A rerep: 2.3µM*

How did CN(CC1CCCN(CCc2ccc(Cl)cc2)C1)C(=O)CC(F)(F)F (configuration not stated) do in these assays?
SW480 rerep: 5.8µM*; KB-V1 cytotox: inactive; KB-3-1 tox: inactive; ELG1 DNA repair: -6%; MCF10A rerep: 17%

Results for Cc1ccc(NC(=O)c2ccc(C)c(S(=O)(=O)N3CCOCC3)c2)nc1 ?
SW480 rerep: -6%; KB-V1 cytotox: 15µM*; KB-3-1 tox: inactive; ELG1 DNA repair: 28%; MCF10A rerep: 7%

Results for CCC(Nc1ccc(-c2nc(-c3cccnc3)no2)cc1[N+](=O)[O-])c1ccccc1 (configuration not stated) ?
KB-V1 cytotox: inactive; KB-3-1 tox: inactive

Results for COC(=O)c1cc(S(=O)(=O)N2CCN(c3ccc(C(C)=O)cc3)CC2)cn1C ?
SW480 rerep: 15%; KB-V1 cytotox: inactive; KB-3-1 tox: inactive; ELG1 DNA repair: inconclusive; MCF10A rerep: 17%

How did CC1C(=O)CC(c2ccccc2)N(C)C1c1ccccc1 (configuration not stated) do in these assays?
SW480 rerep: 0%; KB-V1 cytotox: inactive; KB-3-1 tox: inactive; ELG1 DNA repair: -2%; MCF10A rerep: 26µM*

What do the screens show for `COc1cccc(Cn2c(=O)c3ccccc3n3nc(C)cc23)c1`?
SW480 rerep: -4%; KB-V1 cytotox: 21µM*; KB-3-1 tox: inconclusive; ELG1 DNA repair: -19%; MCF10A rerep: inconclusive

What do the screens show for `Cc1ccc(C(=O)NN(C)c2nc3ccccc3nc2C(F)(F)F)cc1`?
SW480 rerep: 13µM*; KB-V1 cytotox: inconclusive; KB-3-1 tox: 5.8µM*; ELG1 DNA repair: -13%; MCF10A rerep: 4.6µM*

What do the screens show for `CCOC(=O)N1CCN(C(=O)c2ccc3c(=O)n(Cc4ccc(OC)cc4)c(=S)[nH]c3c2)CC1`?
SW480 rerep: 3%; KB-V1 cytotox: inactive; KB-3-1 tox: inconclusive; ELG1 DNA repair: 13µM*; MCF10A rerep: 1%

What do the screens show for `CN1c2ccccc2N(C)C1c1ccc2c(c1)OCO2`?
SW480 rerep: 1%; KB-V1 cytotox: inactive; KB-3-1 tox: 5.8µM*; ELG1 DNA repair: -3%; MCF10A rerep: 0%

Results for COc1ccc(Cn2c(=O)c3ccccc3n3c(-c4ccc(C)cc4)nnc23)cc1 ?
KB-V1 cytotox: inactive; KB-3-1 tox: inactive

Results for CCCOc1ccc(C(=O)Nc2nc(C)c(Cc3ccc4c(c3)OCO4)s2)cc1 ?
SW480 rerep: inconclusive; KB-V1 cytotox: inactive; KB-3-1 tox: inconclusive; ELG1 DNA repair: inconclusive; MCF10A rerep: inconclusive

What do the screens show for `CC(=O)N1c2ccccc2C(=O)C1N1CCN(c2cc(Cl)ccc2C)CC1` (configuration not stated)?
KB-V1 cytotox: inactive; KB-3-1 tox: inactive

How did COc1ccc(NC(=O)c2cnn(-c3ccc(C)c(C)c3)c2C2CCNCC2)cc1OC do in these assays?
KB-V1 cytotox: inactive; KB-3-1 tox: inactive

What do the screens show for `COc1ccc(C(=O)N2CCN(C(=O)C3COc4ccccc4O3)CC2)cc1OC` (configuration not stated)?
SW480 rerep: -19%; KB-V1 cytotox: inactive; KB-3-1 tox: inactive; ELG1 DNA repair: -21%; MCF10A rerep: 0%

How did CC1Cc2ccccc2N1C(=O)c1ccc2snnc2c1 (configuration not stated) do in these assays?
SW480 rerep: -2%; KB-V1 cytotox: inactive; KB-3-1 tox: inactive; ELG1 DNA repair: -8%; MCF10A rerep: -28%

What do the screens show for `Cc1cc(C)c2c(N)c(C(=O)c3ccc(Br)cc3)oc2n1`?
SW480 rerep: 2.6µM*; KB-V1 cytotox: inactive; KB-3-1 tox: inactive; ELG1 DNA repair: -2%; MCF10A rerep: 23µM*

Results for Cc1nn(-c2ccccc2)c(C)c1/C=N/NC(=O)c1ccc(F)cc1 ?
SW480 rerep: -6%; KB-V1 cytotox: inactive; KB-3-1 tox: inactive; MCF10A rerep: -1%

Results for O=C(NNc1c([N+](=O)[O-])cc(C(F)(F)F)cc1[N+](=O)[O-])c1ccco1 ?
SW480 rerep: -10%; KB-V1 cytotox: inactive; KB-3-1 tox: inactive; ELG1 DNA repair: 18µM*; MCF10A rerep: -2%

What do the screens show for `CC(=O)C1=C(C)NC(SCC(=O)Nc2nccs2)=C(C#N)C1c1ccccc1Cl` (configuration not stated)?
SW480 rerep: 6.5µM*; KB-V1 cytotox: inactive; KB-3-1 tox: inactive; ELG1 DNA repair: -23%; MCF10A rerep: 1.8µM*

Results for Cc1ccc(CCNC(=O)c2cc3cc4cc(C)ccc4nc3s2)cc1 ?
KB-V1 cytotox: inactive; KB-3-1 tox: inactive

What do the screens show for `COc1ccc2c(c1)c[n+](C)c1c3cc(OC)c(OC)cc3ccc21`?
KB-V1 cytotox: inactive; KB-3-1 tox: 2.9µM*
